Experimental data as given in PubChem BioAssay (NCI).
This is part of a sample that, as a whole, favours compounds with a hit. Of some 83,000 tested, about 20% had one in any assay.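 How to read the values: 0–100, growth inhibition (40 = 60% inhibited); 0, no net growth; -100 to 0, cell death (-40 = 40% of starting cells died; -100 = all dead).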 Values without a mark were called inactive. Activity calls are given as the source filed them. Rule for the calls: active = growth percent below 10; inactive = the rest.

Columns and labels:
Test in all cases: NCI-60 one-dose screen, 48 h (100 = growth as untreated, 0 = no growth, -100 = all killed)
Conditions in all cases: 10 µM unless noted
HCT-15 colon = tested on: HCT-15 colon
HT29 colon = tested on: HT29 colon
SNB-75 CNS = tested on: SNB-75 CNS
SNB-19 CNS = tested on: SNB-19 CNS
U251 CNS = tested on: U251 CNS
PC-3 prostate = tested on: PC-3 prostate
SK-MEL-5 melanoma = tested on: SK-MEL-5 melanoma
UACC-62 melanoma = tested on: UACC-62 melanoma
LOX IMVI melanoma = tested on: LOX IMVI melanoma
SK-MEL-28 melanoma = tested on: SK-MEL-28 melanoma
SK-MEL-2 melanoma = tested on: SK-MEL-2 melanoma
EKVX NSCLC = tested on: EKVX NSCLC
UO-31 renal = tested on: UO-31 renal
TK-10 renal = tested on: TK-10 renal
ACHN renal = tested on: ACHN renal
CAKI-1 renal = tested on: CAKI-1 renal
A498 renal = tested on: A498 renal
CCRF-CEM leukemia = tested on: CCRF-CEM leukemia
SN12C renal = tested on: SN12C renal
MOLT-4 leukemia = tested on: MOLT-4 leukemia

SMILES	growth (HCT-15 colon)	growth (HT29 colon)	growth (SNB-75 CNS)	growth (SNB-19 CNS)	growth (U251 CNS)	growth (PC-3 prostate)	growth (SK-MEL-5 melanoma)	growth (UACC-62 melanoma)	growth (LOX IMVI melanoma)	growth (SK-MEL-28 melanoma)	growth (SK-MEL-2 melanoma)	growth (EKVX NSCLC)	growth (UO-31 renal)	growth (TK-10 renal)	growth (ACHN renal)	growth (CAKI-1 renal)	growth (A498 renal)	growth (CCRF-CEM leukemia)	growth (SN12C renal)	growth (MOLT-4 leukemia)
Cc1ncc(C(=O)Nc2ccc(CN3CCN(C)CC3)c(C(F)(F)F)c2)cc1C#Cc1cnc(N)cc1C#N	-65.2% (active)	-86.2% (active)	37%	74.4%	-98.6% (active)	-55.6% (active)	-100% (active)	-83.7% (active)	-99.9% (active)	-94.6% (active)	-63.8% (active)	57.5%	-96.8% (active)	-54.7% (active)	-100% (active)	-88.2% (active)	-35.5% (active)	13.6%		
O=c1ccc(-c2nc(N3CCOCC3)c3ccccc3n2)c[nH]1	99.1%	101%	81.1%	98.7%	99.1%	93.5%	88.3%	55.5%	98.3%	97.6%	108%	59.2%	83.1%	87.3%	93.1%	95.9%		108%	94.6%	110%
COc1cc2oc(-c3cccc(C(=O)Nc4ccc(Br)cc4)c3)cc(=O)c2c(OC)c1OC	40.2%	39.5%	81.7%	80.9%	65.7%	53.1%	56.3%	63.7%	-20.9% (active)	35.7%	71.2%	60%	55.7%	62.5%	72.5%	20.6%		41.9%		49.5%
CC(C)(C)CC(C)(C)n1nnnc1C(NC12CC3CC(CC(C3)C1)C2)c1ccccc1 (centres undefined)	84.5%	79.9%	80.5%	90.5%	89.4%	77.6%	88.9%	69.2%	87.6%	99.6%	95.8%	84.9%	81.6%	94.9%	95.8%	83.1%		83.5%		90%
COc1ccc(C(=O)Cn2c(C(=O)c3ccccc3)nc3ccccc32)cc1	18.6%	14.2%	-8.26% (active)	55.2%	25.1%	29.7%	-1.14% (active)	15.7%	43.8%	94.2%		71.2%	32.7%	59.6%	46.1%	24%	46.8%		43%	7.92% (active)
COc1cc(-c2n/c(=C\c3c(O)[nH]c4ccc(Cl)cc34)cc3c2=Nc2ccccc2-3)ccc1F	46.4%	-10.3% (active)	-39.5% (active)	2.79% (active)	-88.3% (active)	-8.04% (active)	27.6%	46.5%	0.0846% (active)	1.48% (active)		51.6%	-61.4% (active)	1.18% (active)	-41.8% (active)	62.9%	96.2%		3.41% (active)	
CCNC(=O)Oc1ccc(/C(=C(\C)c2ccccc2)c2ccc(OCCN3CCCCC3)cc2)cc1	17%	-13.8% (active)	84.7%	79.4%	48.6%	49.7%	62.5%	52.4%	57.3%	47.2%	82.8%	82%	41.2%	83.3%	84.2%	38.5%		72.7%	65.2%	51%
C[C@@H](Nc1ncnc2ccc(-c3cnc(N)nc3)cc12)c1ccc(F)cc1	88.6%	84.9%	69.5%	76.1%	80.9%	69.1%	73.2%	69.2%	78.4%	92.5%	101%	36.7%	35.1%	21.4%	41.5%	40.6%	-13.5% (active)	95.3%		
C[C@H](c1nc2ccc(N)cc2[nH]1)[C@H]1CC[C@H]2[C@@H]3CCC4=CC(=O)CC[C@]4(C)[C@H]3CC[C@]12C	67.8%	51.8%	39.6%	90.9%	70.7%	82.9%	81.3%	85%	84.2%	89.4%		85.6%	65.4%	109%	96.9%	91.3%	70.3%	63.7%	88.3%	
Nc1nc(Nc2ccccc2SSc2ccccc2Nc2nc(N)nc(-c3ccc(C(F)(F)F)cc3)n2)nc(-c2ccc(C(F)(F)F)cc2)n1	17.2%	93.3%	86.2%	58%	41.2%	29.5%	88.9%	68.3%	27.5%	95.6%	93.7%	44.6%	-84.6% (active)	95.4%	19.9%	-20.3% (active)		53.6%		56.2%
CNCCn1c(=O)c2cc(OC)c(OC)cc2c2ccc3cc4c(cc3c21)OCO4	17.3%	2.8% (active)	-0.403% (active)	8.32% (active)	5.74% (active)	8.41% (active)	-60.7% (active)	-79.7% (active)	-46.1% (active)	-34.2% (active)	-76.1% (active)	-6.68% (active)	-66.4% (active)	-68.9% (active)	-76% (active)	-84.9% (active)		-1.64% (active)		-10.3% (active)
Cn1ccc2c1CC1CN(Cc3ccco3)C(=O)C1C2C(=O)O (centres undefined)	95.8%	101%	74.3%	98%	97.3%	100%	102%	95.5%	94.6%	101%	99.2%	91.1%	89.6%	102%	105%	94.1%	98.3%	105%		103%
O=Cc1ccc(-c2cn3ccnc3c(-c3ccc4ncn(Cc5ccccc5)c4c3)n2)cc1	50.9%	82.5%	78.6%	85.6%	68%	81%	43.5%	62.9%	53.1%	92.5%	72.2%	79.1%	17.8%	99.3%	88.4%	63.4%	88.8%	22.1%		41.3%
O=C(/C=C/c1c(-c2ccc(Cl)cc2)nn(-c2ccccc2)c1C(F)(F)F)c1ccc(Cl)cc1	77.7%	89.9%	86.1%	96.1%	86.3%	92.2%	85.3%	82.5%	75%	103%		94.8%	74.1%	118%	90.7%	90%	87.6%	85.6%	88.1%	
O=S(=O)(NCCCNc1nccc(-c2c(-c3cccc(O)c3)nc3occn23)n1)c1ccc(Cl)cc1	98.7%	36.3%	92%	108%	102%	82.7%	39.8%	9.05% (active)	44.4%		52.5%	99.6%	89.8%	143%	81%	75.9%		73.2%	71.5%	71.3%
O=C(CSc1nc2ccccc2[nH]1)NCc1ccccc1	105%	99.4%	74.5%	97.8%	106%	98.8%	102%	95.2%	98.3%		120%	101%	83.6%	4.87% (active)	95.4%	82.1%	105%	103%	95.8%	
CCN(CC)CC[n+]1cc2cc(OC)c(OC)cc2c2ccc3cc4c(cc3c21)OCO4	32.9%	-50.1% (active)	3.63% (active)	14.5%	-38.2% (active)	3.91% (active)	-68.3% (active)	31.7%	-85.8% (active)	22.7%		17.5%	8.71% (active)	12.2%	8.72% (active)	26.5%		1.03% (active)	3.54% (active)	-5.52% (active)
